Shown are actives, neighbours in structure and some others; about 28% of the full set was active somewhere.
CYP2C19 inh: blocks human cytochrome P450 2C19; inhibition, % at 5 µM; CYP2C19 Supersomes, luciferin-H EGE luminescence, 30 min; 96,000 tested, 21% active; P33261; AID 778;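 active = CYP2C19 inhibition above a set limit at 5 µM in the primary screen, cut at about 50% in these data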;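 note: plate controls were negative control wells for no effect and 2.5 mM tranylcypromine positive control for full effect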
PLK1 kinase inh: inhibitors of human PLK1 kinase | recombinant PLK1 kinase, TR-FRET peptide phosphorylation | inhibition, % at 10 µM | 97,000 tested, 0.53% active;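 active = inhibition of 50% or more in the single-concentration screen; inactive = inhibition below 50%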;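 note: 0% = DMSO max control and 100% = H-89 dihydrochloride min control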
CYP2C19 activ: activators of human cytochrome P450 2C19 | P33261 | recombinant CYP2C19, luciferin-H EGE luminescence; stronger effect = higher value; 0 = fully inhibited enzyme, 1 = untreated enzyme | activation factor at 5 µM | 96,000 tested, under 10 active | AID 1025;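 active = activation factor of at least 2 at 5 µM in the primary screen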;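 note: 0 = wells with 2.5 mM tranylcypromine and 1 = vehicle-only wells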
PLK1 PBD inh: inhibitors of human Plk1 polo box domain binding | inhibition, %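 (tested at about 20 µM)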 | 97,000 tested, 0.13% active | Plk1 PBD phosphopeptide binding, fluorescence polarization | P53350; in the data active = inhibition above about 34%, passing the limit was not always enough
CYP2C9 inh: human CYP2C9 inhibition | P11712 | CYP2C9 Supersomes, luciferin-H conversion, luminescence | inhibition, % at 5 µM | 96,000 tested, 20% active;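 active = blocking of liver enzyme CYP2C9 beyond about 50% at 5 µM, limit read from the data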
Target sequence (P11712 whole entry, looked up): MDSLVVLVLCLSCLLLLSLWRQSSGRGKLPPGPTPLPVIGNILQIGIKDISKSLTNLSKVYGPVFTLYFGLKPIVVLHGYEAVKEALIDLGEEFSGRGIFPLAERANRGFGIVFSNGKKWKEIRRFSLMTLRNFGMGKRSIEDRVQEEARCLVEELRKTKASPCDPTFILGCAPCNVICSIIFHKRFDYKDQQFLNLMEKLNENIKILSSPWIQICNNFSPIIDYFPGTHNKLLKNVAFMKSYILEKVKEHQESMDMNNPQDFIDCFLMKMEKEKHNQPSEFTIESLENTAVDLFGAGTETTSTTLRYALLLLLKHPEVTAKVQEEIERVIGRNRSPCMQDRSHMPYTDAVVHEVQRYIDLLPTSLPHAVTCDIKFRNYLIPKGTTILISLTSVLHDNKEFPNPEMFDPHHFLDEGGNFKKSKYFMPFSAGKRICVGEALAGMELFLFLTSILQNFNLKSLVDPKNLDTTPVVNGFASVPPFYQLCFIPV
CYP2C9 activ: activators of human CYP2C9; P11712; recombinant CYP2C9, luciferin-H conversion, luminescence; stronger effect = higher value; factor 1 = untreated enzyme, 0 = blocked; activation factor at 5 µM; 96,000 tested, 1.4% active;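 active = activation factor of 2 or more for CYP2C9 at a 5 µM dose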;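 note: 0 = sulfaphenazole-blocked wells and 1 = vehicle-only wells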
Active calls of the source: *.

Results for Cc1ccccc1NC(=S)NCc1ccc2c(c1)OCO2 ?
CYP2C19 inh: 89.6*; PLK1 kinase inh: -5.1; CYP2C19 activ: 0.1; PLK1 PBD inh: 9.3; CYP2C9 inh: 24.7; CYP2C9 activ: 0.8

How did Cc1ccc(/S(C)=N/S(=O)(=O)c2ccc(C)cc2)cc1 (configuration not stated) do in these assays?
CYP2C19 inh: 28.2; PLK1 kinase inh: -9.5; CYP2C19 activ: 0.7; PLK1 PBD inh: 13.9; CYP2C9 inh: -59.0; CYP2C9 activ: 1.6

What do the screens show for `CCC1SC(N)=NC1=O` (configuration not stated)?
CYP2C19 inh: -16.1; PLK1 kinase inh: -7.0; CYP2C19 activ: 1.2; PLK1 PBD inh: -12.6; CYP2C9 inh: -26.9; CYP2C9 activ: 1.3

Results for Cc1ccc(C)c(NC(=S)NCc2ccc3c(c2)OCO3)c1 ?
CYP2C19 inh: 56.5*; PLK1 kinase inh: -2.1; CYP2C19 activ: 0.4; PLK1 PBD inh: -6.4; CYP2C9 inh: 6.7; CYP2C9 activ: 0.9

What do the screens show for `Cc1occc1-c1nnc(SCC(=O)Nc2ccccc2N2CCCCC2)n1C`?
CYP2C19 inh: 45.3; PLK1 kinase inh: -14.6; CYP2C19 activ: 0.5; PLK1 PBD inh: 8.6; CYP2C9 inh: 28.1; CYP2C9 activ: 0.7

Results for CN(Cc1cccs1)C(=O)CSc1nnnn1C ?
CYP2C19 inh: 28.2; PLK1 kinase inh: -7.4; CYP2C19 activ: 0.7; PLK1 PBD inh: -12.9; CYP2C9 inh: -12.4; CYP2C9 activ: 1.1

How did CCN1C(c2ccc(F)cc2)=CS/C1=C(\C#N)c1nnc2n1-c1ccccc1SC2 do in these assays?
CYP2C19 inh: 29.4; PLK1 kinase inh: -4.5; CYP2C19 activ: 0.7; PLK1 PBD inh: 23.8; CYP2C9 inh: -127.3; CYP2C9 activ: 2.3*

How did COc1ccc(S(=O)(=O)Nc2ccc(Oc3ncccn3)c(Cl)c2)cc1 do in these assays?
CYP2C19 inh: 99.7*; PLK1 kinase inh: -4.0; CYP2C19 activ: 0; PLK1 PBD inh: 0.0; CYP2C9 inh: 98.3*; CYP2C9 activ: 0

What do the screens show for `CCOC(=O)Cc1csc(NC(=O)c2c(-c3ccccc3)noc2C)n1`?
CYP2C19 inh: 82.0*; PLK1 kinase inh: -10.8; CYP2C19 activ: 0.2; PLK1 PBD inh: 17.9; CYP2C9 inh: 83.0*; CYP2C9 activ: 0.2

How did O=C(CC1SC2=NCCN2C1=O)Nc1ccc(Br)cc1 (configuration not stated) do in these assays?
PLK1 kinase inh: 4.6; PLK1 PBD inh: -27.7

How did CCCC(=O)Nc1ccc(C(=O)Nc2cc(C(F)(F)F)ccc2Cl)cc1 do in these assays?
CYP2C19 inh: 10.5; PLK1 kinase inh: -8.1; CYP2C19 activ: 0.9; PLK1 PBD inh: 8.1; CYP2C9 inh: -47.9; CYP2C9 activ: 1.5

What do the screens show for `CN1C(=O)c2cccc(NCCCCCCN3C(=O)c4ccccc4C3=O)c2C1=O`?
CYP2C19 inh: 32.2; PLK1 kinase inh: -48.0; CYP2C19 activ: 0.7; PLK1 PBD inh: -2.1; CYP2C9 inh: 74.9*; CYP2C9 activ: 0.3

Results for CCc1noc(C)c1C(=O)Nc1sc(C(=O)N(C)C)c(C)c1C(=O)OC ?
CYP2C19 inh: 46.3; PLK1 kinase inh: -7.8; CYP2C19 activ: 0.5; PLK1 PBD inh: -11.2; CYP2C9 inh: 59.6*; CYP2C9 activ: 0.4

How did CC1(C)NC(=O)N(CCCCOc2cccc(C(F)(F)F)c2)C1=O do in these assays?
CYP2C19 inh: 84.9*; CYP2C19 activ: 0.2; CYP2C9 inh: 60.7*; CYP2C9 activ: 0.4

What do the screens show for `CCOC(=O)C1CCCCN1Cc1cccc(OC)c1OC` (configuration not stated)?
CYP2C19 inh: 29.7; PLK1 kinase inh: -12.3; CYP2C19 activ: 0.7; PLK1 PBD inh: -2.5; CYP2C9 inh: 26.9; CYP2C9 activ: 0.7

Results for COc1cc(C(=O)Oc2cccc(C)c2)cc(OC)c1OC ?
CYP2C19 inh: 9.6; PLK1 kinase inh: -7.8; CYP2C19 activ: 0.9; PLK1 PBD inh: -14.8; CYP2C9 inh: 26.3; CYP2C9 activ: 0.7

Results for CCOC(=O)c1cc2cc3ccccc3cc2[nH]1 ?
PLK1 kinase inh: -4.2; PLK1 PBD inh: 7.6

How did CCOC(=O)c1cnc2c(Cl)c(Cl)ccc2c1N1CCN(C)CC1 do in these assays?
CYP2C19 inh: 3.4; PLK1 kinase inh: -9.1; CYP2C19 activ: 1; PLK1 PBD inh: 2.5; CYP2C9 inh: 10.0; CYP2C9 activ: 0.9

Results for Cc1ccc(C2CC(C(F)(F)F)n3nc(C(=O)NCC4CCCO4)cc3N2)cc1 (configuration not stated) ?
CYP2C19 inh: 47.0; PLK1 kinase inh: 11.9; CYP2C19 activ: 0.5; PLK1 PBD inh: 5.9; CYP2C9 inh: 58.2*; CYP2C9 activ: 0.4

What do the screens show for `CCNc1nc(N)nc(Oc2ccc(OCCOc3ccc(Cl)cc3Cl)nn2)n1`?
CYP2C19 inh: 94.0*; PLK1 kinase inh: 0.6; CYP2C19 activ: 0.1; PLK1 PBD inh: 14.1; CYP2C9 inh: 80.4*; CYP2C9 activ: 0.2

How did O=S(=O)(NCC1CCCO1)c1ccc2oc3ccc(S(=O)(=O)NCC4CCCO4)cc3c2c1 (configuration not stated) do in these assays?
CYP2C19 inh: 2.3; PLK1 kinase inh: -11.0; CYP2C19 activ: 1; PLK1 PBD inh: -16.2; CYP2C9 inh: 52.5*; CYP2C9 activ: 0.5

Results for CC(C)Oc1ccccc1-c1nc(SCC(=O)O)n[nH]1 ?
CYP2C19 inh: -1.5; PLK1 kinase inh: -13.0; CYP2C19 activ: 1; PLK1 PBD inh: -2.9; CYP2C9 inh: -6.8; CYP2C9 activ: 1.1

Results for CC1(C)C(=O)Nc2ccccc2N1C(=O)COc1ccc(S(=O)(=O)N2CCOCC2)cc1Cl ?
CYP2C19 inh: 41.7; PLK1 kinase inh: -8.6; CYP2C19 activ: 0.6; PLK1 PBD inh: 18.0; CYP2C9 inh: 66.2*; CYP2C9 activ: 0.3

Results for COc1ccc(OC)c(N(CC(=O)N2CCCCC2)S(=O)(=O)c2ccc(OC)c(OC)c2)c1 ?
PLK1 kinase inh: -13.2; PLK1 PBD inh: -4.0

How did NCCCCCNC(=O)/C=N\O do in these assays?
CYP2C19 inh: -6.4; PLK1 kinase inh: -2.0; CYP2C19 activ: 1.1; PLK1 PBD inh: -1.4; CYP2C9 inh: -2.4; CYP2C9 activ: 1

How did Cc1ccc(C2CC(=O)NC(SCc3ccccc3)=C2C#N)o1 (configuration not stated) do in these assays?
CYP2C19 inh: 34.3; PLK1 kinase inh: -6.1; CYP2C19 activ: 0.7; PLK1 PBD inh: -2.7; CYP2C9 inh: 52.7*; CYP2C9 activ: 0.5

How did Cn1c(=O)c2[nH]c(CNCc3ccccc3Cl)nc2n(C)c1=O do in these assays?
CYP2C19 inh: 19.6; PLK1 kinase inh: -3.9; CYP2C19 activ: 0.8; PLK1 PBD inh: -8.9; CYP2C9 inh: 5.7; CYP2C9 activ: 0.9

Screening data deposited in PubChem BioAssay by several laboratories.
